Screens from PubChem.
This is a sample that favours compounds with a hit; in the whole collection about 2.3% have one here.
Mcl1 Noxa PPI: Mcl-1/Noxa interaction inhibition; Q07820; TR-FRET Mcl-1/Noxa peptide binding, 2 h; inhibition, % at 21.7 µM; hit rate 1.5% among 220,000; AID 1022;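 active means compounds that cut the protein-peptide binding signal by more than 50% relative to plate controls in a single-dose test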;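 further: His-tagged Mcl-1 with rhodamine Noxa BH3 peptide and terbium anti-His antibody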
BCLXL inh: inhibitors of human Bcl-xL | Q07817 | GST-Bcl-xL / FITC-Bim BH3 peptide fluorescence polarization | inhibition, % at 10.9 µM | hit rate 0.7% among 320,000 | AID 2129;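 active means inhibition above the mean of all tested compounds plus 3 SD, cutoff set per campaign, cut at about 30% in these data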;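 further: inhibitors lower millipolarization by displacing the labeled peptide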
Target sequence (Q07817 whole entry, looked up): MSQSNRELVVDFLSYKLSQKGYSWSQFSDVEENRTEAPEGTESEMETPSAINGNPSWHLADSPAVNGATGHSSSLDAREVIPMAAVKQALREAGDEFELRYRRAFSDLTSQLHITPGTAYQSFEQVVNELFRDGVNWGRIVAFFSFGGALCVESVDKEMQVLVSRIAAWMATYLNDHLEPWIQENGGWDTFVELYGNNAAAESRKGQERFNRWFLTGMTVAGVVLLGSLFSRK
GLD-1 TGE inh: GLD-1-TGE RNA interaction inhibition (C. elegans); hit rate 0.44% among 320,000; Q17339; inhibition, % at 5.96 µM; AID 2280; purified GLD-1 + fluorescein TGE RNA, fluorescence polarization;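 active means percent inhibition above a per-plate cutoff, the plate mean of test compounds plus 3 SD, cut at about 30% in these data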
Bim-Mcl-1: human Bim-Mcl-1 interaction inhibition. hit rate 0.1% among 190,000. Bead-based flow cytometry, Bim peptide-Mcl-1 binding. inhibition, % at 10 µM; in the data active means inhibition above about 40%
MCL1 BIM primary: inhibitors of human MCL1 binding to BIM-BH3 peptide; GST-MCL1 / FITC-Bim-BH3 fluorescence polarization; inhibition, % at 10.9 µM; hit rate 0.68% among 320,000;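 active means inhibition above the mean inhibition of all tested compounds plus 3 SD, set per campaign, cut at about 40% in these data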;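 further: higher means more loss of mP so more displacement of Bim peptide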
Mcl1 Bid PPI: disrupts binding of human Mcl-1 to Bid peptide. AID 1021. Q07820. inhibition, % at 21.7 µM. TR-FRET Mcl-1/Bid-Dy647 peptide binding, 1536-well. hit rate 0.97% among 220,000;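 active means compounds that cut the binding signal by more than half at the single screening dose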;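 further: His-tagged Mcl-1 with europium anti-His antibody binding Bid BH3 peptide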
Numbers stand for hits; n = inactive; x = no result given; ! = not confirmed by another sample.

SMILES	Mcl1 Noxa PPI	BCLXL inh	GLD-1 TGE inh	Bim-Mcl-1	MCL1 BIM primary	Mcl1 Bid PPI
COc1ccc(-c2nc(CS(=O)CC(=O)NCc3ccc(F)cc3)c(C)o2)cc1 (stereo not drawn)	x	n	n	x	n	x
COc1ccc(NCc2cc3cc(OC)ccc3[nH]c2=O)cc1	n	n	n	n	n	n
Brc1cccc(OCCOCCn2ccnc2)c1	n	n	n	n	n	71.6
CCOC(=O)C1=C(O)/C(=C/N(C)C)N=C1C	n	35.6	n	n	n	n
Cc1[nH]n2c(=O)c3c(nc2c1-c1ccc(F)cc1)CCCC3	n	n	n	n	n	81
CCNc1ccc(S(N)(=O)=O)cc1[N+](=O)[O-]	51	n	n	n	n	n
COc1ccc(OC)c(NC(=S)N(CCc2c(C)[nH]c3ccccc23)Cc2cccs2)c1	n	n	n	n	n	n
CNC[C@H](Cc1cccc2ccccc12)NC[C@H](CCSC)NCC1CCC(C(C)(C)C)CC1 (stereo partly drawn)	x	x	n	x	x	x
COc1ccc(C(c2c(O)nc[nH]c2=O)c2c(O)nc[nH]c2=O)cc1	n	n	n	x	n	n
O=C(Nc1ccc([N+](=O)[O-])cc1)c1nc[nH]c1C(=O)NC1CCCCC1	n	n	n	n	n	n
CCOc1ccc(C2C=C(c3ccccc3)Nc3ncnn32)cc1 (stereo not drawn)	n	45.8	37.5	n	46.3	n
Cc1ccccc1OCC(=O)N/N=C/c1ccc([N+](=O)[O-])o1	n	n	n	n	n	n
CCC(C)NC(=O)Cn1nc(Cc2ccncc2)c2ccccc2c1=O (stereo not drawn)	x	n	n	x	n	x
O=c1c(C(c2c(O)nc3n(c2=O)CCS3)c2cccc3ccccc23)c(O)nc2n1CCS2	53	n	n	n	n	n
CS(=O)(=O)Nc1ccc(C(=O)Nc2ccccc2-c2ccccc2)cc1	x	n	n	x	n	x
O=C(N/N=C/c1ccc(O)c(O)c1)c1ccc(CSc2cccc3cccnc23)cc1	76	n	n	n	n	n
COc1ccccc1NC(=O)c1cc2cc(Br)ccc2cc1O	88.3	n	n	x	n	n
Cc1nc(COC(=O)c2cc(O)c3ccccc3c2O)cs1	104	x	x	n	x	94
O=C(Nc1cccc(Cl)c1)Nc1nnc(-c2ccncc2)s1	91	n	n	n	n	n
CCCCn1c(N)c(N(CC(C)C)C(=O)CCCn2c(=O)oc3ccccc32)c(=O)[nH]c1=O	x	n	n	x	n	x
CNC(=S)Nc1cc(C)ccc1OC(F)F	n	n	n	n	n	98
O=C1N/C(=N/NC(=O)c2cccc3ccccc23)S/C1=C\c1ccccc1OCc1ccccc1	n	x	x	n	x	57
COc1ccccc1C(=O)N1CCC(N2CCN(c3ccccc3OC)CC2)CC1	n	n	n	x	n	n
O=C(Nc1nccs1)c1ccc(COc2ccc(F)cc2)o1	56	n	n	n	n	n
Cc1ccc(C(=O)Nc2cccc(-c3cnc4ccccc4n3)c2)cc1	n	n	n	n	n	n
SMILES	Mcl1 Noxa PPI	BCLXL inh	GLD-1 TGE inh	Bim-Mcl-1	MCL1 BIM primary	Mcl1 Bid PPI
O=C(Oc1ccc2c(c1)OCO2)c1cc2c(s1)CCC2	56.9	n	n	n	n	n
Cc1c(NS(=O)(=O)c2cc(NC(=O)CCN3CCCC(C)C3)ccc2Cl)c(=O)n(-c2ccccc2)n1C (stereo not drawn)	78	n	n	n	n	n
O=c1c(C(c2ccc(O)cc2)c2c(O)nc3n(c2=O)CCS3)c(O)nc2n1CCS2	60	n	n	n	n	n
Cc1cccc(NC(=S)NCCc2ccc3c(c2)OCCO3)c1C	n	n	n	n	n	n
Cc1ccnc(N/C=C(\C#N)c2nc(-c3cccc(Br)c3)cs2)c1	61	n	n	n	n	73
CC1(OC(=O)C2CCCC2)C(=O)C=C2C=C(c3ccsc3)N(C3CCCCC3)C=C2C1=O (stereo not drawn)	n	30	n	x	n	n
O=c1cc(O)c2sc(Nc3ccc(F)c(Cl)c3)nc2[nH]1	52.8	n	n	n	n	n
O=C(O)COc1ccccc1O	52.0	n	n	n	n	n
CCC(=O)N(C1=C(NC)C(=O)c2ccccc2C1=O)C(C)C	n	n	n	n	n	n
CC1C(c2ccccc2)N(C)CCC12NC(=O)NC2=O (stereo not drawn)	n	n	n	n	n	88.1
Cc1ccc(C(c2c(O)nc3n(c2=O)CCS3)c2c(O)nc3n(c2=O)CCS3)cc1	n	n	n	n	n	n
